PubChem BioAssay AID1477 (National Center for Advancing Translational Sciences (NCATS), 2009)
The campaign covered roughly 230,000 compounds. Fewer than 10 were called active. About 3% were inconclusive and are not listed. Calls follow the shape of the dose curve; as a rule, active = well fitted curve in the direction sought with a large enough effect; inconclusive = small, poorly fitted or top-dose-only effect, or effect the other way, or another doubt; inactive = no such curve, though single readings can be large or run the other way. These entries were drawn from the full list. Bridge positions count the residues as written; N and C are the ends. Peptide text beside a SMILES is read from it.

Target: Runt-related transcription factor 1 (Homo sapiens) + Core-binding factor subunit beta (Homo sapiens) (UniProt Q01196+Q13951)
Sequence (Q01196 whole entry, looked up): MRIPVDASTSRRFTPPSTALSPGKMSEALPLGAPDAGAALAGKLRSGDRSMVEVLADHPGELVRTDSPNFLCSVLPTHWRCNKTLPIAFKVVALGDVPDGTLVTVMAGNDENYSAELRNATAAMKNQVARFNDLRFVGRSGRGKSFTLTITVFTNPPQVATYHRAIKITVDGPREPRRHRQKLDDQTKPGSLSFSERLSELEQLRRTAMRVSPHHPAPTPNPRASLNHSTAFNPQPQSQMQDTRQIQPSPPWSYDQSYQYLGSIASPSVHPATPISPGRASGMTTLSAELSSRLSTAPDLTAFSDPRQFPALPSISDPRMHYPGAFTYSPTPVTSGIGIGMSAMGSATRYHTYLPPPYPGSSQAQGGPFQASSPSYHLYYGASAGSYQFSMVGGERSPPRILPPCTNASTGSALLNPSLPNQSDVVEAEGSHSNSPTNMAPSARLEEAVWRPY
Sequence (Q13951 whole entry, looked up): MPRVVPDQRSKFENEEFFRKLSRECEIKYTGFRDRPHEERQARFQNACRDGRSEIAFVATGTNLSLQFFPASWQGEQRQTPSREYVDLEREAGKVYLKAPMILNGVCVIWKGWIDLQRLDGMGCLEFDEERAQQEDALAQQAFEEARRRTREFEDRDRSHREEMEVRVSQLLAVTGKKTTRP
Assay: qHTS Assay for Compounds Blocking the Interaction Between CBF-beta and RUNX1 for the Treatment of Acute Myeloid Leukemia; also: % of control where 0% means no effect
Conditions: AlphaScreen CBFb-His/RUNX1-biotin binding, biochemical; series mostly up to 59.8 µM; activity, negative = inhibition: at the top concentration
Description: NIH Chemical Genomics Center [NCGC]
NIH Molecular Libraries Probe Production centers Network [MLPCN]
Assay Submitter (PI): Paul Liu
Core Binding Factor (CBF) abnormalities are associated with 20-25% of all acute myeloid leukemias (AML), of which 5-10% are further sub classified as acute myelomonocytic leukemia with eosinophilia, also known as M4Eo in the FAB classification scheme. This subtype of leukemia is usually associated with chromosome 16 inversion (p13:q22). Chromosome 16 inversion results in formation of the fusion oncogene CBFB-MYH11, which encodes the fusion protein CBF-beta-SMMHC.
It has been hypothesized that the interference of CBF-beta and RUNX1 binding could have therapeutic implications for patients with CBF mediated leukemias. We developed a CBF-beta and RUNX1 binding assay in AlphaScreenTM format and optimized it for high throughput screening to search for inhibitors. The goal of this project is to screen MLPCN's compound collection (MLSMR) for identifying the inhibitors of the interaction between CBF-beta and RUNX1 proteins as research probes. If these probes work well in the animal models, the ultimate goal of this project is to development a new drug treatment for this disease.
This assay can not be used to assess how apparent inhibitors interfere with protein binding, and whether inhibitors specifically bind to either protein. Disruption of this protein-protein interaction, through any mechanism, is the intended target activity.
NCGC Assay Protocol Summary:
Step, Parameter, Description
(1) Reagent, 3 uL CBFb-His/RUNX1-biotin mix incubated together for 20 minutes at room temperature (30 nM each)
(2) Compound or control, 23 nL compound stock solution
(3) Incubation, 15 minutes at Room temperature
(4) Reagent, 1 uL 50 ng each of beads (Nickel beads and streptavidin beads)
(5) Incubation, 90 minutes at Room temperature
(6) Detection, Excitation=365 nm Emission=440 nm, Envision reader in AlphaScreenTM mode
Keywords: MLSMR, MLPCN, NIH Roadmap, qHTS, NCGC, Core binding factor, CBF, CBF-beta, Acute myeloid leukemia

activity, negative = inhibition, inactive:
CC[C@H](C)[C@H](NC(=O)[C@H](CCCNC(=N)N)NC(=O)[C@H](CCCNC(=N)N)NC(=O)[C@H](CC(C)C)NC(=O)[C@H](Cc1ccccc1)NC(=O)CNC(=O)CNC(=O)[C@@H](N)Cc1ccc(O)cc1)C(=O)N[C@@H](CCCNC(=N)N)C(=O)N1CCC[C@H]1C(=O)N[C@@H](CCCCN)C(=O)N[C@@H](CC(C)C)C(=O)N[C@@H](CCCCN)C(=O)N[C@@H](Cc1c[nH]c2ccccc12)C(=O)N[C@@H](CC(=O)O)C(=O)N[C@@H](CC(N)=O)C(=O)N[C@@H](CCC(N)=O)C(=O)O 4.96%
COC(=O)c1ccccc1N=Nc1c(C)[nH][nH]c1=O -0.539%
O=C(NCc1ccccc1)C1=C[C@@H](C2CCCCC2)C[C@@H](OCc2ccc(CO)cc2)O1 0.0499%
COc1ccc(N(CC(=O)NC2CCCCC2)C(=O)CNC(=O)c2ccco2)c(OC)c1 7.33%
CSc1ccccc1N1CCN(CCCCCC(=O)NC2CCCc3ccccc32)CC1 (centres undefined) -9.84%
CC1=C2[C@@H](O)[C@H]([C@@H](C)C(=O)NCCC(C)C)CC[C@@]2(C)C=CC1=O 13.2%
Cc1cccn2c(CN(C)C3CCCc4ccccc43)c(C(=O)N3CCOCC3)nc12 (centres undefined) -1.32%
COc1ccc(-c2ccc(C3C4C=CCCC4(C)C(=O)N3Cc3ccccc3)c(F)c2)cc1OC (centres undefined) -5.3%
CCCOC(=O)c1c(NC(=O)c2cnn3c2NC(c2ccccc2)CC3C(F)(F)F)sc2c1CCCC2 (centres undefined) -2.79%
COc1ccc(OC)c(C2C3=C(N=c4s/c(=C\c5cccc(O)c5)c(=O)n42)c2ccccc2CC3)c1 (centres undefined) -16.4%
Cc1cc(-c2nnc(CCC(=O)NC(c3ccccc3)c3ccccc3)o2)no1 10.9%
CCCN1CCC(=O)N(C(CSc2ccc(OC)cc2)Cc2ccccc2)CC1 (centres undefined) 8.03%
Cc1noc(C)c1-c1ccc2ncnc(NC(C)c3ccco3)c2c1 (centres undefined) -22.2%
O=C(CNC1CCCCC1)NCC1(c2ccccc2)CCCC1 6.6%
Nc1nc(NC(=O)/C=C/c2ccc(F)cc2)nn1-c1ccccc1 -1.51%
CC(Nc1nc(N2CCOCC2)nc2ccccc12)c1ccccc1 (centres undefined) 19.1%
COc1ccc(C2=Nn3c(nnc3-c3ccccc3O)SC2)cc1 -4%
O=C(O)C1CC=CC2CCN(C3CCCCC3)C(=O)C21 (centres undefined) 18.6%
Cc1ccc(CN(Cc2cccnc2)C(=S)Nc2cc(Cl)ccc2C)cc1 10.9%
O=C(NCc1ccccn1)[C@]1(C(F)(F)F)C[C@H](CCc2ccccc2)CCCO1 -3.84%
Cc1ccc(SCC(CC(C)C)N2CCN(CCc3ccccc3)CCC2=O)cc1 (centres undefined) 13.6%
O=C(CC1NCCc2ccccc21)Nc1cccc(Cl)c1 (centres undefined) -6.51%
CCOC(=O)c1ccccc1N1C(=O)C2Sc3[nH]c(=O)sc3C(/C=C/c3ccccc3)C2C1=O (centres undefined) -3.6%
CCOC(=O)c1cc2c(=O)[nH]c(C(Cl)(Cl)Cl)nc2o1 7%
C[C@@H](O)[C@@H]1NC(=O)[C@H](CCCCN)NC(=O)[C@H](Cc2c[nH]c3ccccc23)NC(=O)[C@H](Cc2ccccc2)NC(=O)[C@H](Cc2ccccc2)NC(=O)[C@H](CC(N)=O)NC(=O)[C@H](CCCCN)NC(=O)[C@@H](NC(=O)[C@@H]2CCCN2)CSSC[C@@H](C(=O)N[C@@H](CCCCN)C(=O)O)NC(=O)[C@H](CO)NC(=O)[C@H](CO)NC(=O)[C@H](Cc2ccccc2)NC1=O (H-PCKNFFWKTFSSCK-OH; disulfide 2-13) 10.5%
O=C1C2C(c3ccccc3)CC=CC2C(c2ccoc2)N1Cc1ccccc1 (centres undefined) 14.2%
COCCCn1c(SCc2cccc(OC)c2)nc2cc(OC)c(OC)cc2c1=N -7.59%
C=C1/C(=C\C=C2\CCCC3(C)C2CCC3C(C)/C=C/C(O)C2CC2)CC(O)CC1O (centres undefined) 13.2%
CCOC(=O)C(C)Oc1cccc2c(=O)n(CC(=O)NCCc3ccc(OC)c(OC)c3)ccc12 (centres undefined) 2.24% [at 2.36 µM]
COc1ccc(C(=O)C2CCCN(Cc3cccn3-c3ccccn3)C2)c(C)c1 (centres undefined) -4.12%
ONC(=Nc1ccc(Cl)cc1)c1ccccc1Cl 16.1%
COc1cc(CN2CCN(Cc3ccc(C)cc3)CC2)c([N+](=O)[O-])cc1OC -8.19%
C=C/C1=C/Cc2ccccc2[C@H](C[N+](=O)[O-])C(C(=O)OC)(C(=O)OC)C1 -6.91%
COC(=O)c1c(NC(=O)CN2C(=O)NC(CCc3ccccc3)C2=O)sc2c1CCCCC2 (centres undefined) -2.03%
CC(C)(C)NCCCOc1ccc(Cl)cc1C(C)(C)C -23.8%
CCCNC(=O)OC[C@H]1O[C@H](CCO/N=C/[C@@H](NS(=O)(=O)c2ccc(C)cc2)[C@H](C)/C=C/CC(=O)OC)C=C[C@@H]1Oc1ccc(OC)cc1 -0.295% [at 2.36 µM]
C/C=C/c1ccc(OCCCCN2CCC(C)CC2)c(OC)c1 5.81%
Cc1cccc(N2CCC(NCc3c(C(=O)N4CCCCC4)nc4c(C)cccn34)CC2)c1 5.52%
CC1(C)CC(CNCCC(c2ccc(F)cc2)c2ccco2)CCO1 (centres undefined) 18%
Fc1ccc(Cl)cc1-c1nc(Nc2ccncc2)c2nccnc2n1 14.3%
CCOc1ccc2sc(NS(=O)(=O)c3ccc(N)cc3)nc2c1 5.42%
CCc1ccc(CN(C)C(=O)CCc2nnc(-c3ccc(-c4ccccc4)cc3)o2)nc1 0.367%
CCOC(=O)C1(CCOc2ccccc2)CCN(C(=O)c2cncs2)CC1 15.7%
COc1ccc(C(CC(=O)N2CCN(c3ccccc3)CC2)c2c(O)cc(OC)cc2OC)cc1 (centres undefined)
